Laboratory results published in PubChem BioAssay (NCI).
The panel holds about 79,000 compounds, 15% with a hit somewhere; the sample as a whole holds those more often. Active and inactive are the calls of the source. Cut-off read from the data, not from the text of the source: active = growth inhibition above about 70%; inactive = the rest.

What was measured:
[1] = NCI Yeast Anticancer Drug Screen. Data for the rad52 strain (AID 147);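 note: 0% = growth of vehicle-treated control cultures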; details: S. cerevisiae rad52 mutant growth inhibition, active compounds read high
In short: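 Measured: yeast growth inhibition. System: strain with a defined DNA damage repair alteration. Reference: vehicle-treated control cultures.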

[2] = NCI Yeast Anticancer Drug Screen. Data for the wt1 strain (AID 149);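 note: 0% = growth of vehicle-treated wt1 cultures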; details: S. cerevisiae wt1 strain (SPY 50644) growth inhibition, active compounds read high
In short: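 Measured: growth of wt1 yeast under compound versus vehicle treatment, reported as inhibition.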

[3] = NCI Yeast Anticancer Drug Screen. Data for the rad50EPP+ strain (AID 151);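 note: 0% = growth of vehicle-treated control cultures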; details: S. cerevisiae rad50 mutant strain, active compounds read high
In short: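 One strain with a rad50 alteration (rad50EPP+) was compound-treated, its growth then compared to that of vehicle controls.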

[4] = NCI Yeast Anticancer Drug Screen. Data for the mgt1 strain (AID 153); details: S. cerevisiae mgt1 mutant growth inhibition, active compounds read high
In short: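 After exposure of the mgt1 yeast mutant to compound, growth was measured and reported as inhibition compared with vehicle controls.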

[5] = NCI Yeast Anticancer Drug Screen. Data for the rad50 strain (AID 155);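 note: 0% = growth of vehicle-only cultures of the same strain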; details: S. cerevisiae rad50 strain growth inhibition, active compounds read high
In short: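 Growth of the mutant yeast was measured after compound exposure and referenced to vehicle-treated cultures.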

[6] = NCI Yeast Anticancer Drug Screen. Data for the mec2-1 strain (AID 157); details: S. cerevisiae mec2-1 strain, active compounds read high
In short: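 Test agents were screened against the mec2-1 yeast strain, with defined DNA repair or cell cycle alteration. Growth was scored as inhibition against vehicle-only controls.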

[7] = NCI Yeast Anticancer Drug Screen. Data for the rad14 strain (AID 159);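 note: 0% = growth of vehicle-treated control cultures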; details: S. cerevisiae rad14 strain growth inhibition, active compounds read high
In short: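 Here, inhibition of yeast growth was measured after compound exposure, using a strain with a genetic defect in DNA damage repair and vehicle-treated cultures as the reference.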

[8] = NCI Yeast Anticancer Drug Screen. Data for the sgs1 mgt1 strain (AID 161);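 note: 0% = growth of cultures given vehicle only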; details: S. cerevisiae sgs1 mgt1 strain, active compounds read high
In short: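 Genetically altered yeast, compound exposure, growth inhibition relative to vehicle.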

[9] = NCI Yeast Anticancer Drug Screen. Data for the CLN2oe strain (AID 163);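 note: 0% = growth of vehicle-only control cultures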; details: S. cerevisiae CLN2oe strain, active compounds read high
In short: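 Here, growth inhibition in a cell-cycle-altered yeast strain after compound exposure was quantified against vehicle control growth.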

[10] = NCI Yeast Anticancer Drug Screen. Data for the cln2 rad14 strain (AID 165);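 note: 0% = growth equal to vehicle treated cultures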; details: S. cerevisiae cln2 rad14 strain, active compounds read high
In short: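 Growth of compound-exposed yeast (cln2 rad14 genotype) measured and expressed as inhibition relative to vehicle.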

[11] = NCI Yeast Anticancer Drug Screen. Data for the bub3 strain (AID 167); details: S. cerevisiae bub3 mutant strain, active compounds read high
In short: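 Whole-cell yeast assay. The mutant strain was incubated with compounds, and growth inhibition was determined by comparison with vehicle-treated cells.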

[12] = NCI Yeast Anticancer Drug Screen. Data for the wt2 strain (AID 169);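 note: 0% = growth of vehicle-treated yeast cultures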; details: S. cerevisiae wt2 strain growth inhibition, active compounds read high
In short: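 Genetically defined yeast strains from a DNA-repair/cell-cycle panel were used. Compound-exposed yeast growth was measured, and the inhibition was calculated relative to vehicle treatment.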

[13] = NCI Yeast Anticancer Drug Screen. Data for the mlh1 strain (AID 171);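 note: 0% = growth of vehicle-treated control cultures of the same strain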; details: S. cerevisiae mlh1 strain growth inhibition, active compounds read high
In short: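 Here the genetically defined yeast mutant is grown with each compound, and the extent to which its growth falls below that of vehicle-exposed cells is reported.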

[14] = NCI Yeast Anticancer Drug Screen. Data for the sgs1 strain (AID 173);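 note: 0% = growth of vehicle-only control cultures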; details: S. cerevisiae sgs1 mutant, active compounds read high
In short: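 Relative growth inhibition, referenced to vehicle, was determined in a yeast strain with a defined alteration affecting DNA damage repair or cell cycle control after compound exposure.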

[15] = NCI Yeast Anticancer Drug Screen. Data for the mlh1 rad18 strain (AID 175); details: S. cerevisiae mlh1 rad18 strain growth inhibition, active compounds read high
In short: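 In this whole-cell yeast screen, a strain with altered DNA damage repair is challenged with compound, and its growth is measured against matched vehicle-treated controls.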

[16] = NCI Yeast Anticancer Drug Screen. Data for the rad18 strain (AID 177); details: S. cerevisiae rad18 mutant growth inhibition, active compounds read high
In short: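 Screen uses a yeast strain with a defined lesion in DNA damage repair; compound effect is read as loss of growth compared to untreated vehicle cultures.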

[17] = at 5.0 µM (retest, dose inferred, filed as 0.5)
[18] = at 50.0 µM (retest, dose inferred, filed as 5.0)

Measured: growth inhibition

C=CCNC1=C2C[C@@H](C)C[C@H](OC)[C@H](O)[C@@H](C)/C=C(\C)[C@H](OC(N)=O)[C@@H](OC)/C=C\C=C(/C)C(=O)NC(=CC1=O)C2=O
active: [1]; at 33.0 µM 97% | [1]; at 100.0 µM 97% | [2]; at 33.0 µM 95% | [2]; at 100.0 µM 96% | [4]; at 33.0 µM 95% | [4]; at 100.0 µM 95% | [5]; at 33.0 µM 95% | [5]; [18] 96% | [5]; at 50.0 µM 90.8% | [5]; at 100.0 µM 95% | [6]; at 11.0 µM 77% | [6]; at 33.0 µM 96% | [6]; [18] 98% | [6]; at 50.0 µM 92.5% | [6]; at 100.0 µM 95% | [7]; at 33.0 µM 95% | [7]; at 100.0 µM 94% | [8]; [18] 96% | [8]; at 50.0 µM 92% | [9]; at 11.0 µM 80% | [9]; at 33.0 µM 96% | [10]; [18] 97% | [10]; at 50.0 µM 90.3% | [11]; at 11.0 µM 74% | [11]; at 33.0 µM 95% | [11]; [18] 98% | [11]; at 50.0 µM 90.4% | [11]; at 100.0 µM 94% | [12]; at 33.0 µM 93% | [12]; at 100.0 µM 96% | [13]; at 33.0 µM 94% | [13]; at 100.0 µM 95% | [14]; at 33.0 µM 94% | [14]; at 100.0 µM 96% | [15]; [18] 97% | [15]; at 50.0 µM 89.1% | [16]; at 33.0 µM 95% | [16]; at 100.0 µM 95%
inactive: [1]; at 1.2 µM -16% | [1]; at 3.7 µM -21% | [1]; at 11.0 µM 46% | [2]; at 1.2 µM -26% | [2]; at 3.7 µM -53% | [2]; at 11.0 µM 41% | [3]; at 1.2 µM -33% | [3]; at 3.7 µM -43% | [3]; at 11.0 µM -46% | [3]; at 33.0 µM -30% | [3]; at 100.0 µM -1% | [4]; at 1.2 µM -72% | [4]; at 3.7 µM -44% | [4]; at 11.0 µM 57% | [5]; at 1.2 µM -33% | [5]; at 3.7 µM -12% | [5]; [17] -32% | [5]; at 11.0 µM 64% | [6]; at 1.2 µM -73% | [6]; at 3.7 µM -59% | [6]; [17] 5% | [7]; at 1.2 µM -73% | [7]; at 3.7 µM -42% | [7]; at 11.0 µM 55% | [8]; [17] -7% | [9]; at 1.2 µM -60% | [9]; at 3.7 µM -43% | [9]; at 100.0 µM 27% | [10]; [17] -4% | [11]; at 1.2 µM -49% | [11]; at 3.7 µM -12% | [11]; [17] 35% | [12]; at 1.2 µM -51% | [12]; at 3.7 µM -65% | [12]; at 11.0 µM 33% | [13]; at 1.2 µM -36% | [13]; at 3.7 µM -56% | [13]; at 11.0 µM 50% | [14]; at 1.2 µM -34% | [14]; at 3.7 µM -10% | [14]; at 11.0 µM 56% | [15]; [17] -7% | [16]; at 1.2 µM -22% | [16]; at 3.7 µM -23% | [16]; at 11.0 µM 68%
